Results on seven compounds are retold here after PubChem BioAssay (Tox21).

Assay [1] in a line: qHTS assay to identify small molecule agonists of the hypoxia (HIF-1) signaling pathway - cell viability counter screen (AID 1224844; calls by dose curve; also: nearly all actives have a fitted effect of over 50% in size; also: potency is read from the fitted curve at half-maximal effect). Summed up: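 Luminescent ATP content (CellTiter-Glo, 30 min, room temperature) served as the viability measure in HRE-bla ME-180 cells exposed to compounds for 17 hrs in low-serum medium (0.5% dialyzed FBS).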
Assay [2] can be described thus: qHTS assay to identify small molecule agonists of H2AX - cell viability counter screen (AID 1224847; calls by dose curve; also: nearly all actives have a fitted effect of over 30% in size; also: potency is read from the fitted curve at half-maximal effect). The method in brief:
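CHO-K1 wt, 1000 cells/well, o/n 37C; cpds 15 conc, 3 h 37C, 0.76% DMSO; CellTiter-Glo, 30 min RT, luminescence.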

Assay [3] can be described thus: qHTS assay to identify small molecule antagonists of the estrogen related receptor (ERR) signaling pathway from Tox21 library (AID 1224848). Also: potency is read from the fitted curve at half-maximal effect; nearly all actives have a fitted effect of over 50% in size. The method in brief: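 Antagonist-mode screen of the Tox21 10K library in an NTP-provided ERR reporter cell line; 18 h compound exposure at 37 C, luminescence measured with ONE-Glo.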
Assay [4] is described as follows: qHTS assay to identify small molecule agonists of the estrogen related receptor (ERR) signaling pathway from Tox21 library (AID 1224849; calls by dose curve; also: % is scaled to controls: 0 for no effect and ±100 for the full control effect; nearly all actives have a fitted effect of over 15% in size). The following applies: ERR reporter cell line, ONE-Glo luciferase, 18 h; at 92.4 µM (top of the series) unless noted. The method in brief: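 We plated ERR reporter cells, waited 6 h, added compounds in DMSO by pin tool and incubated them 18 h at 37 C. ONE-Glo was then added and luminescence read after 30 min.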

A short description of assay [5]: qHTS RealTime-Glo MT Cell Viability Assay in HEK293 cells - 32 hour (AID 1224868). Also: nearly all actives have a fitted effect of over 50% in size. Also: potency is read from the fitted curve at half-maximal effect. Summed up:
(§1)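 HEK293 cells were seeded at 600 cells/well together with NanoLuc luciferase and cell-permeant prosubstrate, preincubated 5 h at 37 C/5% CO2, then given compound in DMSO by pintool. Luminescence from viable-cell prosubstrate reduction was read repeatedly over 40 h.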

The nature of assay [6]: A CellTox Green Cytotoxicity Assay to monitor cytotoxicity in HEK293 cells - 0 hour (AID 1224869). Also: % is scaled to controls: 0 for no effect and ±100 for the full control effect; nearly all actives have a fitted effect of over 50% in size. Summed up: (§2)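 Each value comes from one timepoint of a single continuous run in which HEK293 cells with CellTox Green were exposed to compound for up to 40 h at 37 C, dye fluorescence rising with cell death.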
A short description of assay [7]: A CellTox Green Cytotoxicity Assay to monitor cytotoxicity in HEK293 cells - 40 hour (AID 1224871). Also: nearly all actives have a fitted effect of over 45% in size. Also: potency is read from the fitted curve at half-maximal effect. The method in brief:
as §2

A short description of assay [8]: qHTS RealTime-Glo MT Cell Viability Assay in HEK293 cells - 16 hour (AID 1224872). Also: nearly all actives have a fitted effect of over 50% in size. Also: potency is read from the fitted curve at half-maximal effect. The method in brief:
as §1

A short description of assay [9]: qHTS RealTime-Glo MT Cell Viability Assay in HEK293 cells - 40 hour (AID 1224874). Also: nearly all actives have a fitted effect of over 50% in size. Also: potency is read from the fitted curve at half-maximal effect. As to max response: % is scaled to controls: 0 for no effect and ±100 for the full control effect. Particulars: RealTime-Glo luminescence; max response: hits give low values. The method in brief:
(§3)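 qHTS format; HEK293 cells with NanoLuc/prosubstrate reagent, 37 C/5% CO2 for 5 h pre-dosing; compounds 23 nL in DMSO; luminescence at each time point reflects viable cells.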

Assay [10] in a line: A CellTox Green Cytotoxicity Assay to monitor cytotoxicity in HEK293 cells - 24 hour (AID 1224875). Also: nearly all actives have a fitted effect of over 45% in size. Also: potency is read from the fitted curve at half-maximal effect. As to activity change: % is scaled to controls: 0 for no effect and ±100 for the full control effect. Summed up:
as §2

Assay [11] can be described thus: A CellTox Green Cytotoxicity Assay to monitor cytotoxicity in HepG2 cells - 16 hour (AID 1224876). Also: nearly all actives have a fitted effect of over 45% in size. Also: potency is read from the fitted curve at half-maximal effect. Summed up: (§4)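 Continuous culture of HepG2 cells with a membrane-impermeant DNA dye; rising fluorescence marks dead cells. Compound exposure lasted up to 40 h at 37 C, with reads every 8 h from 0 h.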
Assay [12] is described as follows: A CellTox Green Cytotoxicity Assay to monitor cytotoxicity in HepG2 cells - 24 hour (AID 1224878). Also: nearly all actives have a fitted effect of over 45% in size. Also: potency is read from the fitted curve at half-maximal effect. As to Cytotoxicity: % is scaled to controls: 0 for no effect and ±100 for the full control effect. Summed up:
as §4

The nature of assay [13]: A CellTox Green Cytotoxicity Assay to monitor cytotoxicity in HepG2 cells - 40 hour (AID 1224879). Also: nearly all actives have a fitted effect of over 40% in size. Also: potency is read from the fitted curve at half-maximal effect. Summed up:
as §4

A short description of assay [14]: qHTS RealTime-Glo MT Cell Viability Assay in HepG2 cells - 24 hour (AID 1224867). Also: nearly all actives have a fitted effect of over 50% in size. Also: potency is read from the fitted curve at half-maximal effect. The method in brief: (§5)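 HepG2 cells were seeded at 600 cells/well together with NanoLuc luciferase and a cell-permeant prosubstrate, preincubated 5 h at 37 C/5% CO2, then pin-dosed with compounds in DMSO. Nonlytic luminescence from viable cells was read at each time point.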
Assay [15] in a line: qHTS RealTime-Glo MT Cell Viability Assay in HepG2 cells - 40 hour (AID 1224870). Also: nearly all actives have a fitted effect of over 50% in size. Also: potency is read from the fitted curve at half-maximal effect. Summed up: (§6)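 Real-time viability: cells seeded at 600 per well together with NanoLuc and cell-permeant prosubstrate, compounds added after 5 h incubation. Luminescence tracked at 0, 8, 16, 24, 32 and 40 h of exposure.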
The nature of assay [16]: qHTS RealTime-Glo MT Cell Viability Assay in HepG2 cells - 8 hour (AID 1224873). Also: nearly all actives have a fitted effect of over 55% in size. Also: potency is read from the fitted curve at half-maximal effect. Summed up:
as §6

A short description of assay [17]: qHTS RealTime-Glo MT Cell Viability Assay in HepG2 cells - 32 hour (AID 1224877). Also: nearly all actives have a fitted effect of over 55% in size. Also: potency is read from the fitted curve at half-maximal effect. Summed up: as §5
The nature of assay [18]: qHTS RealTime-Glo MT Cell Viability Assay in HEK293 cells - 0 hour (AID 1224880). The method in brief:
as §3

Assay [19] can be described thus: qHTS assay to identify small molecule agonists of the hypoxia (HIF-1) signaling pathway (AID 1224846; active = well fitted activation curve with a large enough effect in the signal ratio in the repeat runs, not every such curve was filed as active; the % refers to the signal ratio; also: % is scaled to controls: 0 for no effect and ±100 for the full control effect). The method in brief: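 Measured by blue/green FRET after loading CCF4-AM: beta-lactamase expressed from a hypoxia response element in ME-180 cells. Test agents were delivered in DMSO and left 17 hrs; cells had been plated 5 hrs earlier in low-serum (0.5% dialyzed FBS) medium.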

Inconclusive results are not listed. Active and inactive are the calls of the source. Unless noted, calls follow the shape of the dose curve; as a rule, active = well fitted curve in the direction sought with a large enough effect in the repeat runs; inconclusive = weak or mixed curves; inactive = no such curve, though single readings can be large; an effect the other way counts as inactive or inconclusive.

`O=c1c(C2CC(c3ccc(-c4ccc(Br)cc4)cc3)Cc3ccccc32)c(O)sc2ccccc12` (stereo not drawn): the values for the Potency in [1] and in assay [3] were 15.1 µM (active) and 7.5 µM (active), respectively. In addition, the Potency result in [2], in [5], in [6], in assay [7], in assay [8] and in assay [10] was “inactive” each time. Further, the Potency entry in assay [11], in [12] and in assay [13] was “inactive” in each case. In addition, the activity change, positive = activation in assay [4] is -54.2% [at 42.5 µM] (inactive). Also, the max response in assay [9] was -20.8% (inactive).

`CN(C)CCc1c[nH]c2cccc(O)c12`: the Potency result in [1], in assay [2], in [14], in assay [5], in [6] and in assay [15] was “inactive” throughout. Moreover, the Potency result in [7], in [8], in assay [16], in [10], in assay [17] and in assay [12] was “inactive” in each case. Also, the Potency result in [18] is “inactive”. The max response in assay [9] is -1.01% (inactive).

On to `CC(=O)/C=C/c1ccc2c(c1)OCO2`, for which the Potency entry in assay [1], in assay [14], in assay [5], in [6], in [15] and in [8] was “inactive” each time. In addition, the Potency entry in assay [10], in assay [17] and in assay [18] was “inactive” throughout. Further, the compound was called inactive in assay [19]. In addition, the Potency in assay [3] was 43.5 µM (active); in [13], 49.2 µM (active). Moreover, the activity change, positive = activation in assay [4] is -46.7% (inactive). Moreover, in [9], the max response was -11.6% (inactive).

Take `O=C1c2ccccc2C(=O)C1C(=O)C(c1ccccc1)c1ccc(Cl)cc1` (stereo not drawn): the Potency in [1] was 9.77 µM (active); in [3], 9.69 µM (active); in [11], 49 µM (active); in assay [12], 54.9 µM (active). Besides, the Potency result in assay [2], in assay [5], in assay [6], in assay [15], in assay [7] and in [8] was “inactive” in each case. Further, the Potency entry in assay [17] and in [18] was “inactive” in each case. Further, the activity change, positive = activation in [4] is -59.3% (inactive). Further, the max response in assay [9] was -21.2% (inactive).

As for `Oc1ccc2ccc3cccc4ccc1c2c34`, in assay [1], the Potency entry is “inactive”. Moreover, the call in assay [19] was inactive. Further, the Potency in assay [5] is 15.5 µM (active); in [8], 15.5 µM (active); in assay [16] it was 43.6 µM (active); in [13], 54.9 µM (active).

Turning to `[CH3][Hg][Cl]`, the Potency in assay [1] is 10.9 µM (active); in [2], 50.4 µM (active); in assay [14] it was 10.9 µM (active); in assay [5] it was 4.35 µM (active); in [15], 10.9 µM (active); in [7] it was 6.9 µM (active). Besides, the Potency in assay [8] was 4.89 µM (active); in assay [16], 15.5 µM (active); in [10], 7.74 µM (active); in [11] it was 12.3 µM (active); in [17] it was 10.9 µM (active); in assay [12] it was 12.3 µM (active). For the same compound, the Potency in assay [13] is 12.3 µM (active). The Potency result in assay [6] and in assay [18] was “inactive” each time.

As to `COC12CC[C@@]3(C[C@@H]1C(C)(O)C(C)(C)C)[C@H]1Cc4ccc(O)c5c4[C@@]3(CCN1CC1CC1)[C@H]2O5` (stereo partly drawn), the Potency in [1] was 34.4 µM (active); in [2], 28.2 µM (active); in assay [3], 27.1 µM (active); in assay [14] it was 43.4 µM (active); in assay [5] it was 24.4 µM (active); in [15], 48.6 µM (active). Besides, the Potency was 24.4 µM (active) in [7]; 24.4 µM (active) in assay [8]; 43.4 µM (active) in [16]; 24.4 µM (active) in [9]; 38.6 µM (active) in [10]; 43.4 µM (active) in assay [11]. In addition, the Potency in assay [17] was 48.6 µM (active); in assay [13] it was 24.4 µM (active). The activity change, positive = activation in assay [4] is -68% (inactive). For the same compound, the Potency entry in assay [6] and in [18] was “inactive” in each case.
